Measured values from PubChem BioAssay AID1508600 (Functional Genomics Laboratory (NCATS/FGL), 2020).
About 3,700 (7%) of roughly 53,000 sequences were called active.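 The calls were made as follows: active = gene knockdowns whose robust z-score for IL-1 alpha signal is at least 2 or at most -2, so actives lie on both sides; inactive = the rest.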 The sample as a whole holds a higher share of actives than the screen did.

test: Components of the Cytosolic LPS Sensing Pathway: Gene Identification via Genome-wide siRNA Screen; details: RAW264.7 macrophages, IL-1a HTRF, actives lie on both sides, screened at 100 nM (by protocol), cells primed 5 h with Pam3CSK4 first;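 also: robust z of the log signal after scaling to non-targeting control siRNA wells of the plate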
How it was run: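 Read-out: IL-1a HTRF on supernatant, divided by plate negative-control median ×100, log-transformed and converted to robust z-score. Cells were RAW264.7 given 100 nM siRNA, Pam3CSK4-primed 5 hours, then LipidA-transfected 24 hour.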

z-score, active:
CGUGGACUAAAAGUUUUCATT against Mmp12 3.63
GGUCUCUGUAGAGAUGGCATT against 6820408C15Rik -2.52
CCCAAUUAAUGAUCACCCATT against Tlcd2 -3.04
GGAAAGAAGCAGCGGACUUTT against Nme7 2.29
GGAAGCAGGGCAGCUUAUUTT against Hbq1a -2.22
GGGUGUUUGGAGAUUGUGUTT against Heatr3 -2.93
GCAGAUGAUACCUGGGCAATT against Mtmr14 2.68
GCAAUACUAUUCAGUCCAUTT against Gnai3 -2.45
GGCCAACUUUUUUCACCCATT against Git1 -2.19
CCUAGGGACAUUGGUUAUUTT against Sema4f 2.16
GAAUCCCUUCGAGUACGACTT against Fxyd2 3.17
GGUGAAUCAGACAUACUAUTT against Snupn 3.31
GGAAAGUUGGACCUUCUGATT against Adamts6 2.35
GGAAAUUUGUAUCCCGAGUTT against Trp53 -2.14
CCCACUUUGAAAAAGACUCTT against Mei4 2.5
CCUCUACAUCAGAGUAUGATT against Defb21 2.22
GGAUGGGAAGACUACCCGATT against Camta2 -2.62
GCACAAUGGUGUUAAGUCATT against Ado 2.3
GGCUCCUAUAUACUGAUCATT against Olfr1402 -2.65
CCCUCUUUAUCGUCUGUGATT against Gpha2 -2.89
GGCUACAUGAGCUGGAGAATT against Insr 2.71

z-score, inactive:
GCUCAUAAUUACAUCACCATT against H3c15 -1.22
GGUAUUCUUUGAAGAAAACTT against Tbc1d14 1.17
GCCACAACUUAAUUUUCUGTT against Nav3 -0.305
GCUAGAUCUUUCAUCCAACTT against Lrtm1 1.2
GGUCAGAAAUUCUAAGUUGTT against Gpatch2 1.09
GGAGACUGUCAUGGCUGUGTT against Olfr397 -1.84
CCAGCUUUCAUUAACUUUATT against Ppp1r10 -0.571
CCAGAUAAUAAUUUGGAUGTT against Dhx9 0.0852
GGGAAAGUCGUUGAAAUUUTT against Stx18 0.941
GGGCUUUUACUCCUACCUGTT against Slc43a2 -0.794
GCAAAGGAUCCAAUUUUAGTT against Rnf227 1.28
GAAGAUUGGAUUUAAAGCCTT against Olfr667 -0.891
GGAGCCAUGCUAAGAGCAUTT against Dbil5 0.494
GAAAUCAGAAGAAAUGAAGTT against Phgr1 -0.451
GGUGGUAAAUCGAAUUGUUTT against Tmem185b -0.171
GGUGUCCAAUUGCCCUAUCTT against Tnfrsf12a -1.98
GGUGAUCCUUAUGCUGUUATT against Ehmt2 0.305
GGUAUAUGUCACCAUACUCTT against Phxr2 -1.99
GGCAGAACACCUUCUUAGUTT against Dars2 -0.425
GGCCAGAACUACGAAGCCATT against Capn12 0.981
GGACCUUGGGCAGAUUCAATT against Atp10d 0.54
GCCAGUGGAUGUUCAGAAUTT against Ccdc73 0.019
GCAUUAAGCACGAGAAAAATT against Slc18a2 0.575
GGAGGUUACAAUCCAUGAGTT against Anapc1 -0.951
GCGACUGACACUAACAGAATT against Poc1a -0.261
GGAAAAUUAAUAGCACAAGTT against Acot13 0.0633
CGACCUGUUCGCCAUCAAATT against Scaf1 0.511
CGGAUAUGAAUUUUUUGCUTT against Ppp1cb 0.116
GGUUAUAAACCAGAAGAGUTT against Mill2 0.807
GCUGAAGCAUACAUUUGUGTT against Tas2r137 -0.226
GGAAAACAACGAAUUGCUCTT against Uri1 0.791
GGUAGAACUUAUUGUGGACTT against Ly6f -0.692
CCUGCAUUUACUCAACUUGTT against Snrpe -1.74
CCAAAAGCAUAUCAGUCGGTT against Olfr1122 1.48
GCAACUUGGCUACAAUUACTT against Dct 0.987
GGCUAUCACACAGCAUAGATT against Rdh7 1.57
CGGUGAAGACUAUCAUGGUTT against Tln1 -0.791
CGACAGACAUCGCUAUAAUTT against Gm11437 -0.296
GCAAGGUCAAUCAAUCGUATT against Taar1 0.548
GGUUUCAAUAAUCCAGGAATT against Naa16 0.352
GGGCAUAUUCACGAUCAAUTT against Fut2 1.43
GCCGUACGAAAAAUAAGCATT against Rps7 -0.402
GCUGUCUCGUCAUUUAAGATT against Dym -0.461
GCCUAAAGCUUUUCUACAATT against Mlph 0.161
GCAGUUCAUGUCCUGAAUATT against Olfr308 -1.49
GCUCGUGGCAUGUCUCUAUTT against Doc2g 0.379
GCUAAUGAAGCAGAGCUGUTT against Olfr1359 0.388
GCUGUCAGACUAAAGAUAUTT against Mmd -0.733
GGAAAUCAGAGAGAAGAUGTT against Nubp1 -1.53
CCUCUCAAGAAAUCGUGCATT against Trim47 0.978
CCAGUCAUCAUGCUACACGTT against Slc19a3 0.473
GGAGGCAUGCCCUAUGAAUTT against Zfp11 1.4
GGAUGUCUCGGCAUAGUUCTT against Lpar1 -0.64
GGCUGUGUGAGUCUGCUCATT against Ankrd55 -0.0408
GGCAUCUUUGGAGACUGGUTT against Sycn 0.598
GGCCACGUUUCUCUUCACCTT against Nyx -1.12
CCAUGAGUUCAGAUGAUGATT against Ints10 -1.11
GGACCUGAAUUCCACUCCUTT against Socs1 -0.147
GUGUCAUUUCCCGGGACAUTT against Atp5g1 1.64
CGAACAGAAACAGUUAUUATT against Gbp2 1.01
GGUUCAUAAUGCCUUCAAGTT against Olfr1449 0.719
GCAAUGGUUGAAGAAAUUUTT against Tnip3 0.69
GAAGUCUGUGACCAGUUCCTT against Fgf2os 0.735
GGCAUAUGAUGAUAAGUAATT against P2ry14 0.691
CCAAAACGGAAUCCUAAUATT against Nyap2 -1.34
GGAACAGCUGUGAUUAACGTT against Prdx4 0.343
GGUCCAGCUCAUGAAACUUTT against Sik1 0.147
CCACCUGACUUUUGGAAGATT against Coro1b -1.8
GGGACAAUACAUUGAUAGCTT against Vmn1r206 -0.625
GGAAGAAGAUAAAGAGAAATT against Gtf2a1 1.09
GGUAUACUAACUUUUAAGGTT against Fmo1 -0.228
GCCGUGCAAAGUUUAUUCATT against Nme8 1.06
GGUUAUCCAGAGAGUGCAUTT against Arl4d 1.01
GGUGAAAAGCAGCUAACAATT against Fam135a -1.6
GCUGCAUCUAAAGCCUUAATT against Olfr661 1.41
GGGUUUUCAAAGACAAGAUTT against Frmd6 1.47
GGAAGAUGGGCAAGAUGAUTT against Sash3 -0.183
GCGUAGACUUGAGGACUUATT against Uimc1 -0.705
GGACCUCCACCGUUACUACTT against Sgsh 0.367
GGAGAUCGAAAAGAAUUUCTT against Mx2 1.17
GGAGAGAUGCCUUUUAAGUTT against Zfp954 -0.252
GCCUUGUCUUCCUUCAGUGTT against Sprr2a1 -0.172
CGGAAUGCCAAAGAUGUGGTT against Sult1d1 -0.872
GCUAAGAUUGUCAUGAUGUTT against Bambi -1.02
CCGUGGGAUUUAAGAUAUCTT against Rab34 -0.931
GAGAUGGAAAGUGGUUUCUTT against Olfr1226 0.543
